Results on 24 molecules are retold here after PubChem BioAssay (Tox21).

The structures appear in SMILES notation. Values joined by “and” are separate entries in the source; they are usually repeats but may differ in a detail not shown here. Identical values can stand only once. Results filed as inconclusive are left out. Some compounds were tested as several samples or in several runs, with calls that do not always agree. Active and inactive are the calls of the source. Unless noted, calls come from the whole dose curve; as a rule, active = well fitted curve in the direction sought with a large enough effect in the repeat runs; inconclusive = weak or mixed curves; inactive = no such curve, though single readings can be large; an effect the other way counts as inactive or inconclusive.

Experiment [1] is described as follows: qHTS assay for small molecule agonists of the p53 signaling pathway (AID 651631; calls by dose curve; note: nearly all actives have a fitted effect of over 15% in size; note: potency is the fitted concentration of half-maximal effect). Put shortly:
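Quantitative high-throughput format: 4,000 p53RE-bla HCT-116 cells/well, 5 h pre-incubation, 16 h compound exposure at 37 °C, 2 h room-temperature substrate step, fluorescence intensity measured.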

The nature of experiment [2]: qHTS assay for small molecules that induce genotoxicity in human embryonic kidney cells expressing luciferase-tagged ATAD5 (AID 651632). Note: nearly all actives have a fitted effect of over 15% in size. In outline:
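HEK293T cells carrying luciferase-tagged ATAD5 were given compound or DMSO vehicle and incubated 16 hr at 37C, 5% CO2. Luciferase activity was read after 30 min at room temperature with Amplite; a rise signals genotoxic stress.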
In general terms: Quantitative high-throughput screening tests each substance at several concentrations.

Experiment [3] can be described thus: qHTS assay for small molecule agonists of the p53 signaling pathway - cell viability (AID 651633; calls by dose curve;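 note: p53RE-bla HCT reporter cells with a stable beta-lactamase p53 reporter; series mostly up to about 83 µM; nearly all actives have a fitted effect of over 30% in size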). In outline:
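Viability counter-read: CellTiter-Glo luminescence (30 min, room temperature) in the same p53RE-bla plates. These plates had been exposed to compounds for 16 h at 37 C.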

Experiment [4] can be described thus: qHTS assay for small molecules that induce genotoxicity in human embryonic kidney cells expressing luciferase-tagged ATAD5 - cell viability (AID 651634; calls by dose curve; note: nearly all actives have a fitted effect of over 25% in size). Put shortly: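 HEK293T cells carrying luciferase-tagged ATAD5, 2,000 cells/well, exposed to compound for 15.5 hr at 37C. Viability read as live-cell protease activity by CellTiter-Fluor fluorescence after 30 min at 37C.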

Experiment [5] in a line: qHTS assay for small molecule disruptors of the mitochondrial membrane potential - cell viability (AID 720634; calls by dose curve;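 note: human HepG2 liver cancer cells; series mostly up to about 83 µM; nearly all actives have a fitted effect of over 20% in size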). Put shortly: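 HepG2 cells, 2,000 per well, attached overnight, then treated 1 hr at 37 C, 5% CO2. Viability read as ATP by CellTiter-Glo luminescence after 30 min at room temperature. Read in the same wells as the m-MPI membrane-potential dye assay.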
The nature of experiment [6]: qHTS assay for small molecule disruptors of the mitochondrial membrane potential (AID 720635). Note: potency is the fitted concentration of half-maximal effect. In outline: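 Mitochondrial membrane potential tracked with Mito-MPS dye, red aggregates (ex 540/em 590 nm) against green monomers (ex 490/em 535 nm). Compound treatment 1 hr at 37C, dye 30 min in HepG2.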
Experiment [7] can be described thus: qHTS assay to test for compound auto fluorescence at 590 nm (red) in HepG2 cells (AID 720674). In outline:
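Red autofluorescence (Ex/Em 540/590 nm, Rose Bengal sodium equivalents) was measured in HepG2 cells, 2,000 per well in MEM plus 10% FBS, plated overnight at 37 C. Readings were taken 1 hr after adding 23 nL compound or DMSO, at 37 C and 5% CO2.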

A short description of experiment [8]: qHTS assay to test for compound auto fluorescence at 535 nm (green) in HepG2 cells (AID 720675).
Experiment [9] can be described thus: qHTS assay to test for compound auto fluorescence at 460 nm (blue) in HEK293 cells (AID 720678). Note: potency is the fitted concentration of half-maximal effect. In outline:
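Measured: blue fluorescence (Ex 405/Em 460 nm) of compound-treated HEK293 cells, incubated overnight at 37C with 5% CO2 and scaled to triamterene equivalents.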

A short description of experiment [10]: qHTS assay to test for compound auto fluorescence at 590 nm (red) in HEK293 cells (AID 720679). Put shortly:
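Using HEK293 cells at 2,000 per well, the screen added 23 nL of each compound after cell attachment and incubated overnight (37C, 5% CO2). The plate reader then captured red-label fluorescence, Ex/Em 540/590nm.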
Tags give direction and shape of the fitted curve or compound fluorescence and quenching.

In the case of `O=C(Cl)c1ccc(C(=O)Cl)cc1`, the Potency entry in [1], in experiment [2], in experiment [3], in experiment [4], in experiment [5] and in experiment [6] was “inactive” each time. For the same molecule, in experiment [9], the Potency entry is “inactive”. The molecule was classed as inactive in experiment [7], in experiment [8] and in experiment [10].
In the case of `CCCCCCCCCCCCCC(=O)O`, the Potency entry in experiment [1], in experiment [2], in experiment [3], in experiment [4], in [5] and in [6] was “inactive” each time. Moreover, the Potency result in experiment [9] is “inactive”. Also, the result in [7], in experiment [8] and in experiment [10] was inactive.
Consider `OC[C@H]1O[C@@H](Oc2ccc(O)cc2)[C@H](O)[C@@H](O)[C@@H]1O`, for which the Potency result in [1], in experiment [2], in experiment [3], in experiment [4], in [5] and in experiment [6] was “inactive” in each case. The Potency result in [9] is “inactive”. Besides, the molecule was classed as inactive in experiment [7], in experiment [8] and in [10].
For `COc1ccccc1[N+](=O)[O-]`, the Potency result in [1], in experiment [2], in experiment [3], in experiment [4], in [5] and in experiment [6] was “inactive” throughout. The Potency entry in [9] is “inactive”. In addition, the outcome in experiment [7], in experiment [8] and in experiment [10] was inactive.
With `OB(O)O`, the Potency entry in experiment [1], in [2], in experiment [3], in experiment [4], in [5] and in experiment [6] was “inactive” each time. The Potency entry in experiment [9] was “inactive”. The molecule was classed as inactive in [7], in experiment [8] and in experiment [10].
For the molecule `Cc1cc(C)c(O)c(C)c1`, the Potency result in experiment [1], in [2], in [3], in [4], in experiment [5] and in experiment [6] was “inactive” each time. Further, in experiment [9], the Potency entry is “inactive”. Also, the molecule was called inactive in [7], in experiment [8] and in experiment [10].
As for `CCn1cc(C(=O)O)c(=O)c2cc3c(cc21)OCO3`, the Potency result in experiment [1], in [2], in experiment [3], in [4], in [5] and in experiment [6] was “inactive” in each case. The Potency entry in experiment [9] was “inactive”. The outcome in experiment [7], in experiment [8] and in experiment [10] was inactive.
Regarding `COCN(COC)c1nc(N(COC)COC)nc(N(COC)COC)n1`, the Potency entry in experiment [1], in experiment [2], in [3], in experiment [4], in experiment [5] and in experiment [6] was “inactive” each time. Further, the Potency entry in experiment [9] was “inactive”. Further, the molecule was called inactive in experiment [7], in experiment [8] and in experiment [10].
For `Brc1ccc(Oc2ccc(Br)cc2)cc1`, the Potency entry in experiment [1], in experiment [2], in experiment [3], in experiment [4], in experiment [5] and in experiment [9] was “inactive” each time. Also, the Potency in experiment [6] was 21.7 µM (active) and 27.3 µM (active). The molecule was called inactive in experiment [7], in experiment [8] and in [10].
Take `Cc1ccc(C)c(S(=O)(=O)O)c1`: the Potency entry in [1], in experiment [2], in [3], in experiment [4], in experiment [5] and in experiment [6] was “inactive” throughout. For the same molecule, the Potency result in experiment [9] is “inactive”. Further, the outcome in experiment [7], in experiment [8] and in experiment [10] was inactive.
In the case of `Cc1ccc([N+](=O)[O-])cc1N`, the Potency result in experiment [1], in [2], in [3], in experiment [4], in [5] and in experiment [6] was “inactive” throughout. Also, the Potency result in [9] is “inactive”. Further, the molecule was classed as inactive in [7], in experiment [8] and in experiment [10].
On to `Cc1cc(C)cc(O)c1`, for which the Potency result in [1], in experiment [2], in experiment [3], in experiment [4], in [5] and in experiment [6] was “inactive” in each case. In experiment [9], the Potency entry was “inactive”. For the same molecule, the molecule was called inactive in experiment [7], in [8] and in [10].
As for `Cc1ccccc1Cl`, the Potency entry in experiment [1], in experiment [2], in [3], in [4], in [5] and in experiment [6] was “inactive” each time. Further, the Potency entry in experiment [9] is “inactive”. Further, the molecule was called inactive in experiment [7], in [8] and in experiment [10].
Regarding `Cc1cc(CC(=O)O)n(C)c1C(=O)c1ccc(Cl)cc1`, the Potency entry in [1], in [2], in experiment [3], in experiment [4], in experiment [5] and in experiment [6] was “inactive” throughout. Moreover, the Potency result in [9] was “inactive”. Also, the call in experiment [7], in experiment [8] and in experiment [10] was inactive.
As to `CCc1cccc(O)c1`, the Potency entry in experiment [1], in experiment [2], in [3], in experiment [4], in experiment [5] and in [6] was “inactive” each time. In addition, the Potency entry in [9] is “inactive”. The molecule was classed as inactive in experiment [7], in experiment [8] and in experiment [10].
Turning to `CC(=O)OCCC(C)C`, the Potency result in [1], in [2], in experiment [3], in experiment [4], in [5] and in experiment [6] was “inactive” in each case. The Potency entry in [9] is “inactive”. Further, the outcome in experiment [7], in experiment [8] and in experiment [10] was inactive.
In the case of `Nc1nc(N)c2nc(-c3ccccc3)c(N)nc2n1`, the Potency in [1] is 26.6 µM (active) and 15.5 µM (active) and 34.4 µM (active); in experiment [9], 14.1 µM [fluorescent] (active) and 31.6 µM [fluorescent] (active) and 35.5 µM [fluorescent] (active). Further, the Potency entry in [2], in [3], in [4], in [5] and in [6] was “inactive” in each case. Besides, the molecule was classed as inactive in experiment [7], in experiment [8] and in [10].
Turning to `Cc1nnc(NS(=O)(=O)c2ccc(N)cc2)s1`, the Potency result in [1], in experiment [2], in [3], in experiment [4], in experiment [5] and in experiment [6] was “inactive” each time. The Potency result in experiment [9] is “inactive”. The outcome in experiment [7], in experiment [8] and in experiment [10] was inactive.
For `COc1ccc(N)c(OC)c1`, the Potency result in experiment [1], in experiment [2], in [3], in [4], in experiment [5] and in [9] was “inactive” in each case. Moreover, in experiment [6], the Potency was 54.5 µM (active). Besides, the molecule was classed as inactive in [7], in [8] and in experiment [10].
Consider `CCCCCCC(=O)O`, for which the Potency entry in experiment [1], in experiment [2], in experiment [3], in experiment [4], in experiment [5] and in [6] was “inactive” throughout. In addition, the Potency entry in [9] was “inactive”. Also, the call in experiment [7], in experiment [8] and in [10] was inactive.
With `OCc1ccc(Cl)cc1Cl`, the Potency entry in experiment [1], in experiment [2], in experiment [3], in experiment [4], in [5] and in experiment [6] was “inactive” throughout. Also, the Potency entry in experiment [9] was “inactive”. The call in experiment [7], in [8] and in experiment [10] was inactive.
Turning to `CCOC(=O)c1ccc(O)cc1`, the Potency entry in experiment [1], in experiment [2], in experiment [3], in experiment [4], in experiment [5] and in experiment [9] was “inactive” throughout. Further, the Potency result in experiment [6] is “inactive and 21.7 µM (active)”. Further, the result in [7], in experiment [8] and in experiment [10] was inactive.
In the case of `CC/C=C(\C(=O)N[C@@H]1C(=O)N2C(C(=O)OCOC(=O)C(C)(C)C)=C(COC(N)=O)CS[C@H]12)c1csc(N)n1`, the Potency entry in [1], in experiment [2], in [3], in [4], in [5] and in [6] was “inactive” each time. For the same molecule, the Potency entry in experiment [9] was “inactive”. The outcome in experiment [7], in experiment [8] and in experiment [10] was inactive.
Take `Cc1ccncc1`: the Potency result in [1], in [2], in [3], in experiment [4], in [5] and in [6] was “inactive” throughout. Moreover, the Potency entry in experiment [9] was “inactive”. Moreover, the molecule was classed as inactive in experiment [7], in experiment [8] and in experiment [10].
